Assay [1] has as its target Luciferin 4-monooxygenase (Photinus pyralis) (UniProt P08659). The assay is described as follows: Biochemical firefly luciferase enzyme assay for NPC (AID 624030).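 Note: purified P. pyralis luciferase at 10 nM with luciferin and ATP substrate; 0% = DMSO and -100% = full luciferase inhibition by PTC124 control; nearly all actives have a fitted effect of over 70% in size.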 In short, it runs like this:
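Direct inhibition of firefly luciferase enzyme (10 nM final, 50 mM Tris Acetate) assessed by luminescence within 5 minutes. Percent activity scaled between DMSO and PTC124 positive control, with concentration-effect curves classified by fit quality and response.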

Assay [2] is described as follows: S16 Schwann cell viability assay (CellTiter-Glo assay) (AID 624031).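 Note: native untransfected S16 rat Schwann cells; cellular ATP luminescence as a viability measure; plate controls were DMSO-treated cells for no effect and cell-free wells for full effect; nearly all actives have a fitted effect of over 70% in size.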 An outline of the steps: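 Following overnight culture in 10% FBS DMEM, parental S16 rat Schwann cells are dosed for 24 h at 37 °C. Viability is read as CellTiter-Glo luminescence and expressed as % activity relative to DMSO (0%) and no-cell wells.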
(In general: Cellular ATP, detected with luciferase, serves as a proxy for viable cell number.)

Assay [3] has as its target Glutaminase kidney isoform, mitochondrial (Homo sapiens) (UniProt O94925). Kind of assay: qHTS for Inhibitors of Glutaminase (GLS): LOPAC Validation (AID 624146).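 Note: glutamate product detected by oxidase and peroxidase coupled Amplex red fluorescence gain; % is set by controls: 0 for no effect and ±100 for the full control effect; nearly all actives have a fitted effect of over 60% in size.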 In short, it runs like this: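 Assay buffer: 45 mM KH2PO4 pH 8.2, 0.02% Tween-20. hKGA acts on L-glutamine (1 mM solution added); product glutamate is reported by an oxidase/peroxidase Amplex Red coupling, with fluorescence taken at baseline and 30 min.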
Background: qHTS replaces the single test concentration by a dilution series.

Assay [4] can be described thus: qHTS of Trypanosoma Brucei Inhibitors: LOPAC Validation (AID 624147). Note: 0% is about no effect. An outline of the steps: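 Glycolytic pyruvate kinase of T. brucei was incubated with substrate, test compound and 130 uM ADP for 45 minutes at room temperature. Luminescent Kinase-Glo Plus signal was measured after 10 minutes.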
A short description of assay [5]: HTS Assay for Allosteric Antagonists of the Human D2 Dopamine Receptor: Hit Validation in HTRF (AID 624455).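 Note: stable D1 dopamine receptor cell line scored for blocking the D1 response; % is set by controls: 0 for no effect and ±100 for the full control effect.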 In short, it runs like this:
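Inhibition of the D1-mediated response is measured by HTRF in cells that stably express the D1 dopamine receptor. Compounds reaching this step are hits from calcium-flux antagonism testing at EC80 dopamine in inducible Hek293 Trex D2 cells.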
For orientation: In TR-FRET formats the signal depends on donor and acceptor labels being close together.

Assay [6] deals with Glucagon-like peptide 1 receptor (Homo sapiens) (UniProt P43220). The assay is described as follows: qHTS of GLP-1 Receptor Agonists: LOPAC Validation (AID 624148).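 Note: luminescence from a luciferase reporter switched on by cAMP; 0% is about no effect; higher luminescence signal means agonism.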 In short, it runs like this:
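Agonism scored as increased luciferase luminescence driven by cAMP in HEK293 clones carrying GLP-1R. Cells settled 12 hours, received compound for 4-6 hr at 37 deg C, 5% CO2, and were read after 12 min detection reagent at RT.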

A short description of assay [7]: qHTS of Nrf2 Activators: LOPAC Validation (AID 624149). Note: 0% is about no effect. An outline of the steps: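 Cells (AREc32_Fluc) are plated at 1000 per well in OPTI-MEM containing 5% FBS and left overnight. Compounds are pinned in and incubated 24 hr at 37 deg C, and firefly luciferase is detected with Steady-Glo.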
Assay [8] in a line: S16 Schwann cell PMP22 intronic element firefly luciferase assay (AID 624032). Note: nearly all actives have a fitted effect of over 30% in size. Note: potency is the fitted concentration of half-maximal effect. In short, it runs like this: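 Luciferase reporter of PMP22 intronic-element expression in stably transfected S16 rat Schwann cells, read by ONE-Glo luminescence after 24 h compound exposure at 37 C. Activity scaled between DMSO (0%) and positive-control PTC124; concentration-effect curves quality-classified.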

Assay [9] in a line: S16 Schwann cell PMP22 intronic element beta-lactamase assay (AID 624044; calls by dose curve;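 note: 0% = DMSO and -100% = potassium clavulanate positive control; nearly all actives have a fitted effect of over 15% in size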). In short, it runs like this: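 Beta-lactamase reporter under a PMP22 intronic regulatory element in stable S16 rat Schwann cells; 24 h compound exposure. 460 nm blue signal normalized between DMSO (0%) and potassium clavulanate, with 535 nm FRET tracking viability; curves classed by r2 and response.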

Assay [10] can be described thus: Cytotoxicity counterscreen for NFkB agonists and antagonists (AID 624476). Note: potency is the fitted concentration of half-maximal effect.
Assay [11] in a line: qHTS Assay for Identification of Small Molecule Agonists for NFkB Signaling Pathway. (AID 624478).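 Note: compounds tested together with TNF alpha at its EC50 of 10 pM; 0% is about no effect.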 An outline of the steps: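 Activators were sought in reporter cells stimulated at the TNF alpha EC50 (10 pM final). Compound and cytokine were co-incubated 5 hours at 37 C before beta-lactamase substrate detection by dual-emission fluorescence.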
The nature of assay [12]: qHTS Assay for Identification of Small Molecule Antagonists for NFkB Signaling Pathway. (AID 624479; calls by dose curve; note: % is set by controls: 0 for no effect and ±100 for the full control effect).
Assay [13] in a line: Cell Proliferation Assay against the TMD8 Cell Line (AID 651645).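 Note: cells exposed to compound for 48 h before reading.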 The settings on record: TMD8 DLBCL cell line proliferation/viability; at 46.1 µM (top of the series) unless noted. An outline of the steps: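 TMD8 ABC DLBCL cells, 500 per well in phenol red-free RPMI with 5% FBS, were treated with compound by pin transfer and incubated 48 hours at 37C, 5% CO2. Viability was read by CellTiter-Glo luminescence, normalised to DMSO (100%) and 9.2 uM bortezomib (0%).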

Assay [14] is described as follows: Cell Proliferation Assay against the HBL1 Cell Line (AID 651646).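 Note: cells exposed to compound for 48 h before reading.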 As to conditions: HBL1 DLBCL cells; at 46.1 µM (top of the series) unless noted. In short, it runs like this: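 CellTiter-Glo luminescence after 48 h compound exposure at 37C gives percent activity, with DMSO as 100% and 9.2 uM bortezomib final as 0%. Cells: 500 log-phase HBL1 per well, RPMI plus 5% FBS.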

Assay [15] is described as follows: Cell Proliferation Assay against the TMD8 Cell Line (Caspase readout at 8 hrs) (AID 651713).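 Note: 0% = DMSO and 100% = 9.2 µM bortezomib caspase signal.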 In short, it runs like this: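 Caspase 3/7 activation in ABC DLBCL TMD8 cells is measured by luminescence after an 8 h compound exposure at 37C. Relative light units are scaled between DMSO (0%) and 9.2 uM final bortezomib (100%).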
Assay [16] is described as follows: Cell Proliferation Assay against the TMD8 Cell Line (Caspase readout at 16 hrs) (AID 651712). An outline of the steps:
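Caspase-Glo luminescence measured apoptosis after a 16 h, 37 C compound exposure of TMD8 cells (500 cells/well, 5% FBS RPMI). DMSO set 0% and bortezomib at 9.2 uM final set 100% activity.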

Inconclusive results are not listed. Active and inactive are the calls of the source. Unless noted, calls come from the whole dose curve; as a rule, active = well fitted curve in the direction sought with a large enough effect; inconclusive = small, poorly fitted or top-dose-only effect, or another doubt; inactive = no such curve, though single readings can be large; an effect the other way counts as inactive or inconclusive.

Sequence of Luciferin 4-monooxygenase (Photinus pyralis) (P08659 whole entry, looked up): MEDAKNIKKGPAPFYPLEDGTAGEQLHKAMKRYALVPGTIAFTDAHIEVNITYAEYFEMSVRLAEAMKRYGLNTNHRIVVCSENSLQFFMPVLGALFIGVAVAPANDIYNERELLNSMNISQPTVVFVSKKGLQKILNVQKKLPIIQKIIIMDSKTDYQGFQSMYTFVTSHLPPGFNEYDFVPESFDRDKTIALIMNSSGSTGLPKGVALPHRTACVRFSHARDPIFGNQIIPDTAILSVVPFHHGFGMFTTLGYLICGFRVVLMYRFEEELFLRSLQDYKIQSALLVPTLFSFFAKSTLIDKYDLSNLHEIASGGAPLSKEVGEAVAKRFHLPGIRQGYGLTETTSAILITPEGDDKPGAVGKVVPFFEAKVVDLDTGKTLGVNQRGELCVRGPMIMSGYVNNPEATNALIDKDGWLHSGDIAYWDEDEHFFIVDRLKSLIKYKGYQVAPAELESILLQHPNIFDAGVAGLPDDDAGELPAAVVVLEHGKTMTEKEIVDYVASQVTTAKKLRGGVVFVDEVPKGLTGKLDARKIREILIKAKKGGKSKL
Sequence of Glucagon-like peptide 1 receptor (Homo sapiens) (P43220 whole entry, looked up): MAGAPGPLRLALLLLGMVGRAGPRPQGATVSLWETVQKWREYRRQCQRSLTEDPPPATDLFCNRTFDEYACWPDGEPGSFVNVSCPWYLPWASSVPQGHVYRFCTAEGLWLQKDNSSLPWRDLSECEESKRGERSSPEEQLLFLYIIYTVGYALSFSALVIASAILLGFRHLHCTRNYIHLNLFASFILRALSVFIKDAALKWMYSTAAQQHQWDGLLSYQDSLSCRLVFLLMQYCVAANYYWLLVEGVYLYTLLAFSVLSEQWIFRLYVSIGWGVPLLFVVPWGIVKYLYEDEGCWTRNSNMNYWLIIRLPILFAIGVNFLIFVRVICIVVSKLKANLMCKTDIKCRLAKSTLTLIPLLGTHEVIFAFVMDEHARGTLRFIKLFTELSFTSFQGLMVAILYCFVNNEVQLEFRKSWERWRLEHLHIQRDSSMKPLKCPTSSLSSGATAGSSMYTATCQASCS
Sequence of Glutaminase kidney isoform, mitochondrial (Homo sapiens) (O94925 whole entry, looked up, canonical isoform): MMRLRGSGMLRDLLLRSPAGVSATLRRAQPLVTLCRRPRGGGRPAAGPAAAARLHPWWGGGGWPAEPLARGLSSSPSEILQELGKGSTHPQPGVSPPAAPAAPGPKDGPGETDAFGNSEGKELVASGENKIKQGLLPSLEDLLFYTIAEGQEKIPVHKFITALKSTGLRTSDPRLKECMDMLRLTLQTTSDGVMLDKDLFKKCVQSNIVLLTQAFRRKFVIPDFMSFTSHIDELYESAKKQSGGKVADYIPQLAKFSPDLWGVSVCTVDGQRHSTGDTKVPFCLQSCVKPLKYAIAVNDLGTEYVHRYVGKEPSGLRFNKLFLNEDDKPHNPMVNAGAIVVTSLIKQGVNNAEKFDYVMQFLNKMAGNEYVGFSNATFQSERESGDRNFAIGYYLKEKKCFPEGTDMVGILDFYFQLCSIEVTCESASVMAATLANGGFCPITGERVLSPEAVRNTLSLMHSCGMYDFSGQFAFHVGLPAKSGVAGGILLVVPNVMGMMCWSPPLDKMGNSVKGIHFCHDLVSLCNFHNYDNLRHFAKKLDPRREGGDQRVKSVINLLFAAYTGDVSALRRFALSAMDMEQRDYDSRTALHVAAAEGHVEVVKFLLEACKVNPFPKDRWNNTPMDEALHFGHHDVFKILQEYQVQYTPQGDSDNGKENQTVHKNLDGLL

Regarding `CC(C)(C)NCC(O)c1ccc(O)c(CO)c1` (stereo not drawn), the Potency entry in assay [1], in [2] and in [5] was “inactive” in each case. For the same compound, the outcome in assay [3] and in [4] was inactive.

As for `C1COC(NC(C2CC2)C2CC2)=N1`, the Potency entry in assay [1] and in [5] was “inactive” throughout. Further, the call in assay [3], in assay [4], in [6] and in assay [7] was inactive.

Turning to `NNCCc1ccccc1`, the Potency result in [2], in assay [8] and in assay [5] was “inactive” throughout. Also, the outcome in assay [4], in assay [6] and in [7] was inactive.

As for `Clc1ccc(Nc2nnc(Cc3ccncc3)c3ccccc23)cc1`, the Potency result in assay [1], in assay [10], in assay [12] and in assay [15] was “inactive” throughout. Also, in assay [8], the Potency is 20300 nM (active). Moreover, the result in assay [9] and in assay [11] was inactive. The viability (% of control) in [13] was 90.1%. For the same compound, the viability, percent of control in assay [14] stood at 66.3%.

Regarding `OCCn1cc(-c2cnc3nnn(Cc4ccc5ncccc5c4)c3n2)cn1`, the Potency entry in assay [10], in assay [12], in assay [16] and in [15] was “inactive” throughout. The result in assay [11] was inactive. The viability (% of control) in assay [13] turned out to be 75.8%. Further, the viability, percent of control in [14] stood at 79.7%.

With `CS(=O)(=O)c1ccc(C(=O)Nc2ccc(Cl)c(-c3ccccn3)c2)c(Cl)c1`, the Potency result in assay [10], in [12] and in [16] was “inactive” throughout. Besides, the call in [11] was inactive. For the same compound, in assay [13], the viability (% of control) came to 93.4%. Also, in [14], the viability, percent of control is 99.4%.

As for `Cc1cc(Nc2nc(N[C@@H](C)c3ncc(F)cn3)ncc2Cl)n[nH]1`, the Potency result in [10], in assay [12], in assay [16] and in assay [15] was “inactive” throughout. In [11], the compound was called inactive. Moreover, the viability (% of control) in [13] amounted to 105%. Also, in assay [14], the viability, percent of control worked out at 138%.

`O=C1CCCC2=C1C(c1[nH]ncc1Cl)N=C(Nc1nc3ccccc3o1)N2` (stereo not drawn): the Potency result in [10], in assay [12] and in assay [16] was “inactive” throughout. Moreover, the call in assay [11] was inactive. Moreover, the viability (% of control) in assay [13] turned out to be 75.7%. Besides, the viability, percent of control in [14] stood at 71.6%.

Turning to `COc1ccc2c3n(c(=NC(=O)c4cccnc4)nc2c1OC)CCN3`, the Potency in assay [10] was 1870 nM (active). The result in assay [11] was inactive. The Potency result in assay [12], in assay [16] and in assay [15] was “inactive” in each case. In assay [13], the viability (% of control) was 22.1%. In addition, the viability, percent of control in assay [14] stood at 39.3%.

Take `CCN(CC)CCCC(C)Nc1nc(C)cc(Nc2ccc3nc(C)cc(N)c3c2)n1` (stereo not drawn): the Potency result in [10], in assay [12] and in [16] was “inactive” in each case. Also, the result in assay [11] was inactive. In addition, in [13], the viability (% of control) amounted to 65.5%. Besides, the viability, percent of control in [14] is 67.9%.

Regarding `Cn1cc(-c2ccc3nnc(C(F)(F)c4ccc5ncccc5c4)n3n2)cn1`, the Potency result in assay [10] and in assay [12] was “inactive” in each case. Also, the compound was classed as inactive in [11]. Further, in assay [13], the viability (% of control) turned out to be 76.9%. For the same compound, the viability, percent of control in [14] was 86.8%.

`CNC(=O)c1ccc(C)c(-n2c(C)cc(OCc3ccc(F)cc3F)c(Br)c2=O)c1`: the Potency entry in assay [10] and in assay [12] was “inactive” each time. Moreover, in assay [11], the call was inactive. For the same compound, the viability (% of control) in [13] is 53%. Further, in [14], the viability, percent of control turned out to be 44.5%.

With `Cc1c(CN2CCN(C(=O)C(C)C)CC2)sc2c(N3CCOCC3)nc(-c3cnc(N)nc3)nc12`, in assay [10], the Potency is 148 nM (active). Moreover, in assay [11], the compound was classed as inactive. Also, the Potency result in assay [12] is “inactive”. For the same compound, in assay [13], the viability (% of control) is 3.51%. Besides, the viability, percent of control in assay [14] is 45.6%.

Take `CCN(CCCO)CCCOc1ccc2c(Nc3cc(CC(=O)Nc4cccc(F)c4)[nH]n3)ncnc2c1`: the Potency result in assay [10], in [12], in [16] and in [15] was “inactive” throughout. Further, the compound was called inactive in assay [11]. Also, the viability (% of control) in assay [13] stood at 42.6%. Besides, the viability, percent of control in assay [14] came to 67.6%.

On to `COc1ccc(-c2oc3cc(OC)ccc3c2C(=O)c2ccc(C#N)cc2)cc1`, for which the Potency entry in assay [10], in assay [12] and in [16] was “inactive” in each case. In addition, in [11], the compound was classed as inactive. Moreover, in assay [13], the viability (% of control) came out at 52.2%. Further, the viability, percent of control in assay [14] came to 76%.

With `OC[C@H](Cc1ccccc1)Nc1nc(Oc2ccc3c(c2)CCC3)nc2c1ncn2Cc1ccc(-c2ccccc2)cc1`, the Potency result in assay [10] and in assay [12] was “inactive” in each case. Besides, the compound was classed as inactive in [11]. In addition, the viability (% of control) in assay [13] was 54.4%. Moreover, the viability, percent of control in assay [14] stood at 35.2%.

These data come from PubChem BioAssay (NCATS).
